According to PMC4336329 (PLoS ONE, 2015):
Among all 310,000 compounds or so, about 14,000 (4.5%) showed an effect of 50% or more. Effects have a minus sign here. Shown is part of a subset that was picked to be rich in strong results.

biological target: human ether-à-go-go-related gene (hERG) potassium channel (human, UniProt Q12809); assay: primary screen, population patch clamp on CHO cells stably expressing hERG; higher = less effect of the substance
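Also: peak tail current of the secondary pulse compared with the same well before compound.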

human ether-à-go-go-related gene (hERG) potassium channel, sequence (Q12809 whole entry, looked up): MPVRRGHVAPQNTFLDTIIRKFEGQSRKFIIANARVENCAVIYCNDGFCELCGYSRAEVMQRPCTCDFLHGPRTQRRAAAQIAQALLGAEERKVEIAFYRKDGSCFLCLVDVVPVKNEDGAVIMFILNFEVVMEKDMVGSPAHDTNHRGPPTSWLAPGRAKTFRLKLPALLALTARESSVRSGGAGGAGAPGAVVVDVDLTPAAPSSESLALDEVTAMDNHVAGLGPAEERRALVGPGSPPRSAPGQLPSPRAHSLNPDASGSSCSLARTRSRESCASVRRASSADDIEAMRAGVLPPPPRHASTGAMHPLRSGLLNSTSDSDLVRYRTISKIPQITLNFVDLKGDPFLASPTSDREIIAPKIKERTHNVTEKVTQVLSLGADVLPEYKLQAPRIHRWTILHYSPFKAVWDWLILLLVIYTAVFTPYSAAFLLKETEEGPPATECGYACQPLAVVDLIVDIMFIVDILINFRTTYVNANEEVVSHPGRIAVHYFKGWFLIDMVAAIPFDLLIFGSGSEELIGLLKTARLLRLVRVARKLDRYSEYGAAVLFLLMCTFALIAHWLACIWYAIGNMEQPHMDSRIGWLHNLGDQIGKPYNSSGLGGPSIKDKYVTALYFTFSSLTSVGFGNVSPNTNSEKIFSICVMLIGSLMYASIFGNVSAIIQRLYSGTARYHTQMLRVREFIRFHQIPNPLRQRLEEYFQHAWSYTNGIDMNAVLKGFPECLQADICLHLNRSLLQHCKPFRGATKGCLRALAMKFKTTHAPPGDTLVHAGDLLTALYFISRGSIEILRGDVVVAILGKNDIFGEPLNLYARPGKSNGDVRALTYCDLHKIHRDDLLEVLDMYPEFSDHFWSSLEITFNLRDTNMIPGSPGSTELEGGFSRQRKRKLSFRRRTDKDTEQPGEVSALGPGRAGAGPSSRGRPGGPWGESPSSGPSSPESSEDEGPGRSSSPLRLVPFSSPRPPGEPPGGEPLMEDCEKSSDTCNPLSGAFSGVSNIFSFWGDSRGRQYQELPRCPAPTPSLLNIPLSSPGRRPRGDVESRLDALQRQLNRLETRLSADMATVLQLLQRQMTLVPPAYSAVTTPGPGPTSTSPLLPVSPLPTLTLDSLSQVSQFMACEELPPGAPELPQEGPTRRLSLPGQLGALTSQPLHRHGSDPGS

Row | Compound | hERG current change (%, negative = inhibition) at 10uM [%]
1 | Cc1ccc(N(CC(=O)N/N=C/c2cccs2)S(C)(=O)=O)cc1 | -3.64
2 | O=c1c2sccc2nc(SCc2cc(=O)n3cc(Cl)ccc3n2)n1Cc1ccccn1 | -26.2
3 | O=C(CSc1nnc(-c2cccnc2)n1Cc1ccco1)N1c2ccccc2Sc2ccccc21 | -33.7
4 | COc1cc(-c2nc(CN3CCCCC3CCNC(C)=O)c(C)o2)ccc1F (stereo not shown) | -66.6
5 | COC(=O)CSc1nnc(COc2cccc3ccccc23)o1 | 13.6
6 | Cc1ccc(C(=O)N/C(=C/c2ccccc2)C(=O)NCc2ccncc2)cc1 | -65.2
7 | Cc1ccc(NC(=O)/C(=C/c2cccs2)NC(=O)c2ccco2)cc1 | 6.71
8 | O[C@@H]1CCCN2CCc3c([nH]c4ccccc34)[C@H]12 | 10.9
9 | O=C(CSc1n[nH]c(-c2ccccn2)n1)Nc1ccccc1F | -1.74
10 | CC(=O)NC(=O)NC1CSCC1OC(C)=O (stereo not shown) | 15.8
11 | CCN(CC)CCNC(=O)c1ccc(Cl)c(S(=O)(=O)N2CCCCCC2)c1.Cl | -67.4
12 | CN1CCNC(=O)C1CC(=O)NCCc1ccccc1F (stereo not shown) | 13.4
13 | Cc1cc(C)n2nc(C(=O)OCC(=O)Nc3ccc4c(c3)OCO4)nc2n1 | -1.59
14 | CCC(=O)N1CCc2cc(S(=O)(=O)CCC(=O)NCc3ccc4c(c3)OCO4)ccc21 | 0.659
15 | Cc1ccnc(NC(=O)C2CCN(S(=O)(=O)c3ccc(Cl)c(C(F)(F)F)c3)CC2)c1 | -14.2
16 | CS(=O)(=O)Nc1ccc(C2=NN(C(=O)c3ccccc3)C(c3cccs3)C2)cc1 (stereo not shown) | -59.6
17 | Cc1ccc2[nH]c(=O)c(CN(CC3CCCO3)C(=S)Nc3ccccc3)cc2c1 (stereo not shown) | -8.2
18 | Cc1ccc2nc(-c3ccc(N4C(=O)CC(N5CCN(CCO)CC5)C4=O)cc3)sc2c1 (stereo not shown) | -3.5
19 | COc1cccc(CN(C)C(=O)c2ccc(NS(=O)(=O)c3ccc(F)cc3)cc2)c1OC | -9.34
20 | CCOc1ccc(C(=O)OCCN(CC)CC)cc1.Cl | -44.8

Row | Compound | hERG current change (%, negative = inhibition) at 10uM [%]
21 | Cc1ccc(-c2nc(P(=O)(c3ccccc3)c3ccccc3)c(N3CCOCC3)o2)cc1 | -38.3
22 | Cc1cccc2cc(CN(Cc3ccco3)C(=O)NC3CCCCC3)c(=O)[nH]c12 | -38.9
23 | CC1CCCCC1NC(=O)CCCn1c(=S)[nH]c2ccsc2c1=O (stereo not shown) | 12.9
24 | COc1cc(CN2CCNCC2)cc(OC)c1OC.Cl | 5.64
25 | Cc1nn(C)c(Oc2ccccc2)c1CCNC(=O)CCl | 35.6
26 | O=C(Cc1c(O)c2ccccc2[nH]c1=O)NC1CCCCCC1 | 3.69
27 | COc1cccc(CN2CCCN(S(=O)(=O)c3ccc(Br)cc3)CC2)c1 | -58.6
28 | Cc1c(Cl)c([N+](=O)[O-])nn1CC(=O)N1CCN(Cc2ccccc2)CC1 | -71
29 | Oc1ccccc1N1CCN(c2nc(-c3cccs3)nc3ccccc23)CC1 | 5.52
30 | CN1CCc2nc(SC(C(=O)O)c3ccccc3)c(C#N)c(-c3cccs3)c2C1 (stereo not shown) | 19.4
31 | O=C(O)C(=O)O.OC(CNCc1ccc(Cl)cc1)COc1ccccc1 (stereo not shown) | -41.9
32 | CC(C)c1nc(N2CCOCC2)c(C#N)c2c1COC(C)(C)C2 | 9.56
33 | CCc1ccc(CN(C)C(=O)c2cc(S(=O)(=O)N3CCN(CC)CC3)ccc2Cl)cc1 | -25.3
34 | O=C(Nc1cccc(C(F)(F)F)c1)c1csc(-c2ccncc2)n1 | -68.6
35 | COc1ccc(-n2nc([N+](=O)[O-])c(=NC3CCN(Cc4ccccc4)CC3)n2O)cc1 | -39.8
36 | O=C(NCCc1csc(-c2cccnc2)n1)c1ccccc1Br | -4.05
37 | C=C1CCN([C@@H](C)C(=O)NCc2ccc(OC)cc2)S(=O)(=O)c2ccccc21 | -6.66
38 | COc1cccc(Nc2nnc(Cc3cccnc3)c3ccccc23)c1 | -75.8
39 | Cc1nn(CCCC(=O)O)c(C)c1[N+](=O)[O-] | 12.3
40 | COc1ccc(C(=O)NCCN2CCN(C(=O)c3ccc(OC)c(OC)c3)CC2)cc1OC | 14.5
